Bioassay records deposited in PubChem BioAssay by several laboratories.
Rce1 inhib = inhibitors of yeast Ras-converting enzyme; yeast membranes, quenched prenylated peptide cleavage fluorescence; calls only; 290,000 tested, 0.27% active;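 active = fall in fluorescence gain of 50% or more versus controls, with final raw signal at or below 3038400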
Target sequence (Q03530 whole entry, looked up): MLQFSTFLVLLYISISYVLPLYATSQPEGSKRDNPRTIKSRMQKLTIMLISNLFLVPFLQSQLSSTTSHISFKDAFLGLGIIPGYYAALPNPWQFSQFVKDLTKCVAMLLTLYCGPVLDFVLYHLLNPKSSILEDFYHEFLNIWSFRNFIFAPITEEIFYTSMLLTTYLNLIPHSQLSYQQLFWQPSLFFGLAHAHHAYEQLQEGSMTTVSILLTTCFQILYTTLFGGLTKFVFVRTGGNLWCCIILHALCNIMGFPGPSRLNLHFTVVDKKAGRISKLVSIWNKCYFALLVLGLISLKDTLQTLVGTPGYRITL
MEKK3 PB1 HTS = raises or lowers MEK5 binding to the human MEKK3 PB1 domain. 290,000 tested, 1.4% active. AID 1529. binding response (% of control), % at 10 µM. Q99759. bead-based flow cytometry, Alexa488-MEK5 binding to MEKK3; actives lie on both sides; 0 = blocked by unlabeled MEK5, 100 = vehicle;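 active = binding response more than 3 SD above or below the average of its plate-row segment, actives on both sides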;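 note: Alexa488 bead fluorescence after subtracting the streptavidin-only scavenger bead signal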
UBC13 inh = human UBC13 polyubiquitination inhibition | AID 485273 | inhibition, % at 20 µM | 330,000 tested, 0.47% active | UBC13 polyubiquitin chain formation, TR-FRET; in the data active = inhibition above about 45%, passing the limit was not always enough
Target sequence (P61088 whole entry, looked up): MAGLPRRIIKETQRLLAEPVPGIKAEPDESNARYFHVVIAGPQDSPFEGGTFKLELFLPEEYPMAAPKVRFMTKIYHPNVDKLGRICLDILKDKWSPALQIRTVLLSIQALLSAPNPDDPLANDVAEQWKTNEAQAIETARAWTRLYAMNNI
MEKK2wt PB1 HTS = raises or lowers MEK5 binding to wildtype human MEKK2 PB1 domain. bead flow cytometry, Alexa488-MEK5 binding to MEKK2 WT; actives lie on both sides. Q9Y2U5. 290,000 tested, 1.1% active. binding response (% of control), % at 10 µM; in the data active = binding response below about 67% or above about 130%
MEKK2 mut-MEK5 = signal of MEK5 binding to mutant human MEKK2 PB1 domain. 290,000 tested, 0.35% active. AID 1530. bead flow cytometry, Alexa488-MEK5 binding to MEKK2 mutant. percent response, % at 10 µM; in the data active = percent response above about 24%, passing the limit was not always enough
MEKK2wt confirm = raises or lowers MEK5 binding to wildtype human MEKK2, retest; 5,900 tested, 2.4% active; bead flow cytometry, Alexa488-MEK5 binding to MEKK2 WT; actives lie on both sides; AID 1892; binding response (% of control), % at 10 µM; shares compounds with MEKK3 PB1 HTS; in the data active = binding response below about 16% or above about 210%; inactive = in between
MEKK2mut-MEK5 = signal of MEK5 binding to mutant human MEKK2, retest; AID 1893; bead flow cytometry, Alexa488-MEK5 binding to MEKK2 mutant; percent response, % at 10 µM; shares compounds with MEKK3 PB1 HTS; 5,900 tested, 2% active; in the data active = percent response mostly above about 71%, no sharp cut-off; inactive = mostly below about 38%;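 note: higher means compound restores mutant binding toward wildtype level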
MEKK3-MEK5 inh = confirmation of inhibitors of MEK5 binding to human MEKK3 | shares compounds with MEKK3 PB1 HTS | bead flow cytometry, Alexa488-MEK5 binding to MEKK3; stronger effect = lower value | binding response (% of control), % at 10 µM | 5,900 tested, 1.8% active;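 active = binding response below 72% of control, or above a set upper limit, though filed actives all read lower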
Each line names hits and unclear results; the compound was inactive in the other large screens (follow-up assays come after a bar, where shown); [ ] = remark or other dose. Rows were chosen to be rich in hits. Some 2.5% of all compounds tested hit in one or more screens of this group.

CCC(=O)NCCn1c(C)cc2ccccc21	none
Cc1ccc(S(=O)(=O)N2CCC(C(=O)NCCCN3CCCC3=O)CC2)cc1	none (no result: Rce1 inhib, MEKK3 PB1 HTS, MEKK2wt PB1 HTS, MEKK2 mut-MEK5)
CC(C)C[C@H]1CN=C(Nc2ccccc2)N1CCCC1CCCCC1	MEKK2 mut-MEK5 24 | MEKK2wt confirm inactive | MEKK2mut-MEK5 inactive | MEKK3-MEK5 inh inactive
CCCC(=O)NC(NC(=S)Nc1ccc(S(N)(=O)=O)cc1)C(Cl)(Cl)Cl (stereo unspecified)	MEKK3 PB1 HTS 131.0 | MEKK2wt confirm inactive | MEKK2mut-MEK5 inactive | MEKK3-MEK5 inh inactive
CCN1C(=O)/C(=C\C=C\c2ccccc2[N+](=O)[O-])SC1=S	none (no result: Rce1 inhib)
CC(C)Oc1ccc(C(=O)Nc2cccc(S(=O)(=O)N3CCCC3)c2)cc1	none (no result: Rce1 inhib, MEKK3 PB1 HTS, MEKK2wt PB1 HTS, MEKK2 mut-MEK5)
CN(C)S(=O)(=O)c1ccc(NC(=O)C2COc3ccccc3O2)cc1 (stereo unspecified)	none
Cc1ccc(-c2cc(C(=O)Nc3ccc(S(=O)(=O)N4CC(C)OC(C)C4)cc3)[nH]n2)c(O)c1 (stereo unspecified)	none
COc1ccc(C(=O)c2ccc3oc(-c4ccc(OC)cc4)c(-c4ccc(O)cc4)c3c2)cc1	none (no result: Rce1 inhib, MEKK3 PB1 HTS, MEKK2wt PB1 HTS, MEKK2 mut-MEK5)
CCCCOC(=O)Nc1ccc(C(=O)OC)cc1	none
Cc1cccc(NS(=O)(=O)c2cccc(C(=O)N3CCCC(C(F)(F)F)C3)c2)c1 (stereo unspecified)	none (no result: MEKK3 PB1 HTS, MEKK2wt PB1 HTS, MEKK2 mut-MEK5)
CCOC(=O)N1CCN(C(=O)C2CCN(C(=O)c3cc(OC)cc(OC)c3)CC2)CC1	MEKK3 PB1 HTS 142.0 | MEKK2wt confirm inactive | MEKK2mut-MEK5 inactive | MEKK3-MEK5 inh inactive
O=C(COC(=O)c1cc(=O)[nH]c2ccccc12)Nc1nc(-c2ccccc2)cs1	none
OC(CNCc1ccco1)Cn1c2ccc(Br)cc2c2cc(Br)ccc21 (stereo unspecified)	MEKK2wt PB1 HTS 216, MEKK2 mut-MEK5 47 | MEKK2wt confirm inactive | MEKK2mut-MEK5 inactive | MEKK3-MEK5 inh inactive
CC(C(=O)NCc1ccccc1)N1C(=O)c2ccccc2C1=O (stereo unspecified)	none
CSCC[C@H](NC(=O)c1cc([N+](=O)[O-])ccc1Cl)c1nc2ccccc2[nH]1	MEKK3 PB1 HTS 143.0 | MEKK2wt confirm inactive | MEKK2mut-MEK5 inactive | MEKK3-MEK5 inh inactive
Cc1cccc(C)c1NC(=O)C1(N(Cc2ccco2)C(=O)Cn2nnnc2N)CCCCC1	none
O=C(C[n+]1cc(-c2ccccc2)n2c1CCCCC2)c1ccc(Cl)cc1	MEKK2wt PB1 HTS 142.0 | MEKK2wt confirm inactive | MEKK2mut-MEK5 inactive | MEKK3-MEK5 inh inactive
Cc1ccnc(NC(=O)C2(c3cccs3)CCOCC2)c1	MEKK3 PB1 HTS 145 | MEKK2wt confirm 1.0[inhibitor] | MEKK2mut-MEK5 inactive | MEKK3-MEK5 inh 2.0
Cc1nn(Cc2ccccc2Cl)c(C)c1NC(=O)CSc1n[nH]c(C)c1[N+](=O)[O-]	none
N#CCc1ccc(Oc2ccc([N+](=O)[O-])cn2)cc1	MEKK3 PB1 HTS 48[inhibitor] | MEKK2wt confirm inactive | MEKK2mut-MEK5 inactive | MEKK3-MEK5 inh inactive
CC[C@H](C)[C@@H](CN[C@H](CCCCNC)CNC)NCC1CCCC1	MEKK2wt PB1 HTS 141 | MEKK2wt confirm inactive | MEKK2mut-MEK5 inactive | MEKK3-MEK5 inh inactive
COc1ccc(CN2CCNC(=O)C2CC(=O)NCc2cnn(C)c2)cc1OC (stereo unspecified)	none
Cc1cccc(NC(=S)NCCc2c[nH]c3ccccc23)c1	MEKK3 PB1 HTS 128.0 | MEKK2wt confirm inactive | MEKK2mut-MEK5 inactive | MEKK3-MEK5 inh inactive
O=C(C1CCN(c2nnc(-n3cccc3)s2)CC1)N1CCN(Cc2ccc3c(c2)OCO3)CC1	none
Cc1ccc(-n2nc3c(c2NC(=O)/C=C\c2ccc4c(c2)OCO4)CSC3)c(C)c1	MEKK3 PB1 HTS 72[inhibitor] | MEKK2wt confirm inactive | MEKK2mut-MEK5 inactive | MEKK3-MEK5 inh inactive
